The values that follow come from PubChem BioAssay AID623911 (Vanderbilt High Throughput Screening Facility, 2012).

Among all 2,100 compounds or so, about 770 (37%) were called active. The list shows a part of the results. Values without a mark were called inactive.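 How the source made its calls: active means by-eye trace score of 1 for enhancers or -1 for inhibitors, so actives lie on both sides (some results past the limit were not filed as active); inactive means score 0, or 3 fluorescent, or 4 baseline rise.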

The target in this test is G protein-activated inward rectifier potassium channel 2 (Homo sapiens) + G protein-activated inward rectifier potassium channel 1 (Homo sapiens) (UniProt P48051+P48549). As to the kind of experiment: GIRK1/2 thallium flux modulators, retest, confirmation, cell-based, HEK293 rmGlu8/hGIRK1/2, FluoZin-2 (AID 623911). The note with it: HEK293 rmGlu8/hGIRK1/2, thallium flux FluoZin-2; actives lie on both sides; glutamate co-added at its EC20 level.
G protein-activated inward rectifier potassium channel 2 (Homo sapiens) + G protein-activated inward rectifier potassium channel 1 (Homo sapiens), sequence (P48051 whole entry, looked up): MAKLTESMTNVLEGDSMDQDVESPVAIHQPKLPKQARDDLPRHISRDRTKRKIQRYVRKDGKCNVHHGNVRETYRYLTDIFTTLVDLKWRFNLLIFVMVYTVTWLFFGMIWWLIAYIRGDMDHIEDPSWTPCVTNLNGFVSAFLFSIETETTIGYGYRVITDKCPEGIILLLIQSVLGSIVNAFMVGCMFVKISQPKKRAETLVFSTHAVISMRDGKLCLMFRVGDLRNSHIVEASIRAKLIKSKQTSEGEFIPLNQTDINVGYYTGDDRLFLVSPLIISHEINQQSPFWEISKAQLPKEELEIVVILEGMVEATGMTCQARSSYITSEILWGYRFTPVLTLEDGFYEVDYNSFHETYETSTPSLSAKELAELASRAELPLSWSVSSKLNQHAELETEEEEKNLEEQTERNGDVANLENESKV
G protein-activated inward rectifier potassium channel 2 (Homo sapiens) + G protein-activated inward rectifier potassium channel 1 (Homo sapiens), sequence (P48549 whole entry, looked up): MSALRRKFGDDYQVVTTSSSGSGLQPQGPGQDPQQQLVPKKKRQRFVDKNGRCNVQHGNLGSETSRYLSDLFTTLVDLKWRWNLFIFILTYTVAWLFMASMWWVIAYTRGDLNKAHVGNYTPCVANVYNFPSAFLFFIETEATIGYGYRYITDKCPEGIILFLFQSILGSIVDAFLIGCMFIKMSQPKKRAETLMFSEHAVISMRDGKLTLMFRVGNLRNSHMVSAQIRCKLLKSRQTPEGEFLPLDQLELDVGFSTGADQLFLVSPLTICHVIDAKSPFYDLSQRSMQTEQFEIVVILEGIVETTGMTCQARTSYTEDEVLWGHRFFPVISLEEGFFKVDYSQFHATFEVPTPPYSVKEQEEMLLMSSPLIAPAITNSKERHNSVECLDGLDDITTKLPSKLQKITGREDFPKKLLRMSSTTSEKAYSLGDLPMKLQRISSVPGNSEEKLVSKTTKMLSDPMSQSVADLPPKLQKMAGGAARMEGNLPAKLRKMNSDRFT
For the compound `CCOC(=O)C1=C(NC(=S)NC(=O)c2ccccc2)c2ccccc2CC1C(C)C` (stereo not given), the manual score was 0.

Consider `Cc1ccc(N2C(=S)N=C(Nc3ccccc3C)C23CCOC(C)(C)C3)cc1` (stereo not given), for which the manual score is 1 (active). As to `CS(=O)(=O)c1ccc2nc(NC(=O)Nc3ccc(Cl)c(Cl)c3)sc2c1`, the manual score was 0. In the case of `CCCOc1cccc(C(=O)NC(=S)Nc2cccc(C(F)(F)F)c2)c1`, the manual score is 0. Turning to `O=S(=O)(c1ccc(Cl)c(F)c1)N1CCC(c2nc(-c3ccncc3)no2)CC1`, the manual score is 1 (active).

For `O=C(N/N=C/c1ccc([N+](=O)[O-])s1)c1cccc(Br)c1`, the manual score is 0.

Regarding `O=C1C(Cl)=C(N2CCOCC2)C(=O)N1c1cccc(Cl)c1`, the manual score was 0. Turning to `Cc1cccc(OCC(=O)NC(=S)N2CCCc3ccccc32)c1`, the manual score was 0. As for `COc1ccc(NC(=O)NC(C)c2ccncc2)cc1OC` (stereo not given), the figure is 0. Next, `O=C1c2ccccc2C(=O)N1Nc1ccccc1`: 0; `CC1CSc2ccccc2NC1=S` (stereo not given): 0. Next, `O=C(NNc1nc2ccccc2nc1C(F)(F)F)c1ccccc1`: 1 (active); `CC(Oc1ccc(Cl)cc1Cl)C(=O)NC(=S)N1CCc2ccccc21` (stereo not given): 1 (active); `CCSc1nnc(NC(=O)NC(CC)(C(F)(F)F)C(F)(F)F)s1`: 1 (active). On to `Fc1ccccc1NC(=S)N/N=C/c1ccccc1Br`, for which the manual score was 0. Next, `O=C(NC(=S)Nc1ccc(Cl)cn1)c1cccs1`: 0.5; `CCOC(=O)/C(=C\C=C1/Sc2cc(OCC)c(OCC)cc2N1CC)C(C)=O`: 3; `Oc1ccc2ccc3cccc[n+]3c2c1`: 3. Next, `COc1ccccc1CNC(=O)c1c(N)n(CCCN2CCOCC2)c2nc3ccccc3nc12`: 0. On to `COc1ccc(NC2=Nc3cccc4cccc2c34)cc1OC`, for which the manual score is 0. As for `CN(C)S(=O)(=O)c1cccc(NC(=O)Cc2ccc(Cl)cc2)c1`, the figure is 1 (active). Next, `COc1ccccc1C1=Nn2c(nnc2C2CCCCC2)SC1`: -1 (active). Next, `CC(C)Oc1ccc(C2CC(=O)N(c3ccccc3)C2=O)cc1` (stereo not given): 0; `CCOC(=O)CN1NC2(CCC(C(C)(C)C)CC2)NC1=S` (stereo not given): 0; `CCCCN(C)S(=O)(=O)c1ccc(C(=O)Nc2nnc(-c3cccs3)o2)cc1`: 1 (active). Regarding `Cc1cccc(NC(=S)NC(=O)CCc2ccccc2)c1`, the manual score is 0. As for `CCOC(=O)CN(C(=O)CSc1nnc(Cc2ccccc2)n1-c1ccc(C)cc1)c1ccccc1`, the figure is -1 (active); as for `Cc1[nH]n(-c2ccc(Cl)cc2)c(=O)c1/C=N/c1nnc(-c2ccccc2)s1`, 1 (active). Take `Cc1ccc(C(=O)CC(=O)COc2ccc(Cl)cc2C)cc1`: the manual score was 1 (active). For the compound `O=C(NC(=S)N1CCN(c2ccc(Cl)cc2[N+](=O)[O-])CC1)c1cccs1`, the manual score was 1 (active). `Cc1ccc2nc(-c3ccc(O)cc3)c(Nc3ccc4c(c3)OCCO4)n2c1`: the manual score was -1 (active). As for `Cc1ccc(N=C2CCCN2Cc2ccccc2)c(C#N)c1`, the figure is -1 (active); as for `Clc1ccccc1-c1nnc2sc(CCc3ccccc3)nn12`, 0. Take `CCCn1cc(NC(=O)c2cc(-c3ccccc3)on2)cn1`: the manual score was 1 (active). Next, `Cn1cccc1CNC1CCCC1`: 0; `O=C(CCCCn1c(=O)c2ccccc2n(CC(=O)NC2CCCC2)c1=O)NCc1ccco1`: 0; `O=C(COc1ccc(Cl)cc1Cl)NNC(=S)Nc1ccc(F)cc1`: 0. Turning to `CCCCn1c(=O)[nH]c2nc3cc(N)ccc3nc2c1=O`, the manual score was 3. As for `CCCN(CCC)CCCNC(=O)c1cc2c(=O)n(C)c3ccccc3c2n1C`, the figure is -1 (active); as for `CC(Nc1nc(N2CCCC2)nc2ccccc12)c1ccccc1` (stereo not given), -1 (active). In the case of `CCOc1ccc(-c2nc(-c3ccc(OC)cc3)no2)cc1OCC`, the manual score is 0. Next, `CN1C(=O)NC(c2ccccc2)C2=C1CN(Cc1ccccc1)C2=O` (stereo not given): 0; `O=C(c1ccccc1CCc1ccccc1)N1CCN(c2ccccn2)CC1`: -1 (active); `COCCCN(C(=S)Nc1cccc(Cl)c1)C(C)c1ccncc1` (stereo not given): 0. Consider `O=C(NC(=S)Nc1ccc(N2CCOCC2)c(Cl)c1)c1cncc(Br)c1`, for which the manual score was 1 (active). Next, `CC1(C)Cc2c(ccc3ccccc23)-c2nnc(-c3cccnc3)n21`: 0; `CCC(=O)c1ccc(N2CCN(C(=O)c3cc([N+](=O)[O-])ccc3N3CCN(C)CC3)CC2)c(F)c1`: 0; `Cc1cc(N2C(=O)C(O)=C(C(=O)c3ccc(C)o3)C2c2cccs2)no1` (stereo not given): 0. Next, `Cc1ccc(C2CC2C(=O)NNC(=S)Nc2cccc(Cl)c2)cc1` (stereo not given): 0.

Take `O=C(c1cccc(F)c1)N1CCN(Cc2ccco2)CC1`: the manual score was 0. In the case of `CCCC(=O)Nc1ccc(NC(=O)C2CC2)cn1`, the manual score is 0. On to `O=C(Nc1nnc(-c2cccs2)o1)c1cccc(F)c1`, for which the manual score was 1 (active).

With `Cc1cccc2sc(NC(=O)Cn3cccc3)nc12`, the manual score is 0.

For the compound `O=S(=O)(Nc1cc(Sc2cccc3cccnc23)c(O)c2ccccc12)c1ccc(F)cc1`, the manual score was 0. Next, `Cc1ccccc1C(=O)Nc1ccccc1C(=O)N/N=C\c1ccco1`: 1 (active); `O=C(NC(=S)N1CCCc2ccccc21)c1ccc([N+](=O)[O-])cc1`: 1 (active). Next, `COc1ccc(Cn2nnnc2C(c2ccccc2Cl)N2CCN(C3CCCC3)CC2)cc1` (stereo not given): -1 (active); `COCc1nnc(NC(=O)C(C)C)s1`: 0.

As to `CCOC(=O)c1c(C)c(C(=O)N2CCc3ccccc3C2)c(C)n1CC`, the manual score was -1 (active).

For `CSc1nc(Sc2ccccc2)c2ccccc2n1`, the manual score is 0. As for `COc1ccccc1C(=O)N1c2ccccc2Sc2ccccc21`, the figure is -1 (active); as for `COc1ccc(-n2ncc3c(NCc4cccs4)ncnc32)cc1`, 0.

Regarding `COc1cccc(C(=O)NC(=S)N2CCN(c3ccc(C(F)(F)F)cc3[N+](=O)[O-])CC2)c1`, the manual score was 0.5. Take `COc1ccc(C/C(C)=N/NC(=S)Nc2ccccc2)cc1`: the manual score is 0.

Take `N#C/C(=C/C=C/c1ccccc1)C(=O)Nc1ccccc1`: the manual score is 0. Next, `O=S(=O)(Nc1ccccc1N1CCCCC1)c1ccc(Cl)s1`: 0. Regarding `CCCN(CCC)CCCOC(=O)c1ccc(Cl)cc1Cl`, the manual score was -1 (active). As to `CCCCn1c(-c2csc(C(C)C)c2)n[nH]c1=S`, the manual score was 0. Turning to `O=C(Nc1ccccc1C(=O)O)c1ccc(NC(=O)c2ccc(Br)o2)cc1`, the manual score was -0.5. Next, `CC(C)c1nc(N2CCN(C(=O)c3ccccc3)CC2)c(C#N)c2c1COC(C)(C)C2`: -1 (active); `O=C(NC(=S)N1CCc2ccccc21)c1ccccc1Br`: 1 (active); `S=C(NCc1ccco1)Nc1ccc(Cl)c(Cl)c1`: 1 (active). Next, `O=C1c2ccccc2C(Nc2ccc3c(c2)OCCO3)N1Cc1ccccc1` (stereo not given): -1 (active); `CN(C)CCNc1nc2c(c(=O)[nH]c(=O)n2C)n1CCCc1ccccc1`: 0. Next, `COc1ccc(-c2cc(C(F)(F)F)c3c(n2)sc2c(O)cc(=O)[nH]c23)c(OC)c1`: -0.5; `CCC1c2ccc(C)n2CCN1C(=O)Nc1ccccc1C(=O)OC` (stereo not given): 0; `Cc1[nH]n2c(=O)cc(C(C)(C)C)nc2c1-c1ccccc1`: 1 (active).

In the case of `O=C(NC(=S)N1CCc2ccccc21)c1ccccc1`, the manual score is 1 (active). Next, `C/C(N)=C(/C#N)C(=O)CSc1nc2cc(Cl)ccc2c(=O)n1-c1ccc(C)cc1`: 0; `CCN(CC)CCCn1c(=S)[nH]c2cc(Cl)ccc2c1=O`: 0; `FC(F)Oc1ccccc1NC(=S)Nc1cccc(Cl)c1Cl`: 1 (active). As for `COc1cc(CNc2ccc(N3CCCC3)cc2)ccc1OCc1ccccc1`, the figure is 0. Next, `CC1(C)NC(=O)NC2(C)NC(=O)NC(C)(C)C12` (stereo not given): 0; `CCc1ccc(Nc2nc3ccccc3c(=O)s2)cc1`: 1 (active).

With `CCOc1ccc(N2C(=O)CC(SC(=NC)Nc3ccc(F)cc3)C2=O)cc1` (stereo not given), the manual score was 0.

As for `CCOC(=O)c1c(-c2ccc(C)o2)csc1NC(=S)NC(=O)N(C)C`, the manual score is 1 (active). Next, `CCOC(=O)CSc1nc2ccc(Nc3nc(N4CCOCC4)nc(N4CCOCC4)n3)cc2s1`: 0. `CCN(CC)c1ccc(NC(=O)c2nc3nc(C)cc(C(F)F)n3n2)cc1`: the manual score is 0. As for `FC(F)(F)c1cnc(NNC(=S)Nc2ccc(Cl)cc2)c(Cl)c1`, the figure is 1 (active); as for `CCn1nc(C(=O)OCC(=O)N2CCc3ccccc32)c2ccccc2c1=O`, -1 (active); as for `Cn1ncc2cc(NC(=S)NC(=O)c3ccccc3)ccc21`, 0. As for `Fc1ccc2nc(Nc3nc4c(F)cccc4s3)sc2c1`, the figure is 1 (active); as for `Cc1ccccc1/C=c1\s/c(=C\C(=O)C(C)(C)C)[nH]c1=O`, 0; as for `CCN(CC)c1ccc(/C=C2/C(=O)c3ccc(C(=O)O)cc3C2=O)cc1`, 3. Next, `CCOc1ccccc1NC(=O)CSc1nnc(-c2ccco2)n1Cc1ccco1`: 0; `CCOC(=O)c1ccc(NC(=S)NC2CCCC2)cc1`: 1 (active). For the compound `CCn1c(CCNC(=O)c2cccs2)nnc1SCC(=O)Nc1ccc(Cl)cc1`, the manual score was 0.

As to `CC(C)CNC(=S)NC(=O)c1ccccc1Cl`, the manual score was 0. With `COc1ccc(OC)c(C2C(C(=O)c3cccs3)=C(O)C(=O)N2c2cc(C)on2)c1` (stereo not given), the manual score was 0. Next, `Cc1ccc(Cn2c(SCC(=O)NCC3CCCO3)nc3c(sc4ccccc43)c2=O)cc1` (stereo not given): 0.5; `O=C(Nn1cnnc1)c1cc2cc(Br)ccc2oc1=O`: 0; `C=CCN(CC=C)C(=S)NC(=O)c1ccc(OC)c(Br)c1`: 1 (active). Consider `O=c1[nH]c2ccccc2n1CCC1CCCCC1`, for which the manual score is 0. Turning to `CCCCN(C)C1=CC2=CC(=C(C#N)C#N)CCC2CC1` (stereo not given), the manual score is 3. As for `O=C(Nc1ccc(N2CCCCC2)c(Cl)c1)c1ncn[nH]1`, the figure is 0.
